Source: PubChem BioAssay (NCATS)
Inconclusive results are not listed. Unmarked numbers belong to inactive results. Calls come from the whole dose curve; as a rule, active = well fitted cell-killing curve with a large enough effect; inconclusive = small, poorly fitted or top-dose-only effect, or effect the other way; inactive = flat fitted curve, though single readings scatter.

test system: CASKI; assay: Primary qHTS to identify gynecologic anti-cancer compounds using libraries of approved drugs and bioactive compounds (AID 1345084); conditions: Gynecologic cancer cell panel viability, ATPlite luminescence, 48 h; series mostly up to 57.5 µM; activity change, negative = cytotoxicity: at the top concentration; note: nearly all actives have a fitted effect of over 55% in size
In short: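 Cells, 1,000 per well, plated 16 h, then exposed 48 h at 37 C to compounds. Viability by ATPlite luminescence after 15 min at room temperature.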
% is set by controls: 0 for no effect and ±100 for the full control effect.

Row | SMILES | activity change, negative = cytotoxicity
1 | CC1(C)CC[C@]2(C(=O)O[C@@H]3O[C@H](CO)[C@@H](O)[C@H](O)[C@H]3O)CC[C@]3(C)C(=CCC4[C@@]5(C)CC[C@H](OC6OC(C(=O)O)C(OC7OC(CO)C(O)C(O)C7O)C(O)C6O)C(C)(C)C5CC[C@]43C)C2C1 (stereo partly specified) | 15.2% [at 11.6 µM]
2 | COc1cccc(CN(C(=O)CC(C)(C)C)C2CC(C(=O)N3CCNCC3)N(Cc3ccc4c(c3)OCO4)C2)c1 (stereo unspecified) | -4.61%
3 | C/C=C(/C)C(=O)OC1CC(C)(C)CC2C3=CCC4C5(C)CCC(OC6OC(C)C(OC7OC(C(=O)O)C(O)C(OC8OC(CO)C(O)C(O)C8OC8OC(CO)C(O)C(O)C8O)C7O)C(O)C6O)C(C)(C)C5CCC4(C)C3(C)C(OC(=O)/C=C/C=C/C=C/CCC)C(OC(C)=O)C12CO (stereo unspecified) | -6.51% [at 6.55 µM]
4 | Cc1ccc(-c2c(-c3nn(C)c4ncnc(N5CC[C@H](N6CCCCC6)C5)c34)cnn2C)cc1 | -2.83%
5 | O=C(/C=C/C=C/c1ccc2c(c1)OCO2)N1CCCCC1 | -19.5%
6 | O=C(O)c1cc(O[C@@H]2O[C@H](CO)[C@@H](O)[C@H](O)[C@H]2O)ccc1O | 8.95% [at 38.5 µM]
7 | Nc1nc(COC(=O)c2ccc([N+](=O)[O-])cc2)nc(Nc2ccccc2)n1 | 1.75%
8 | C[C@@H]1O[C@@H](O[C@H]2[C@H](O[C@H]3[C@H](O[C@H]4CC[C@@]5(C)C(CC[C@]6(C)C5CC=C5[C@@H]7CC(C)(C)C[C@@H](O)[C@]7(C)CC[C@]56C)[C@@]4(C)CO)O[C@H](C(=O)O)[C@@H](O)[C@@H]3O)O[C@H](CO)[C@H](O)[C@@H]2O)[C@H](O)[C@H](O)[C@H]1O (stereo partly specified) | 9.29% [at 11.6 µM]
9 | COc1cc(CO)ccc1O[C@@H]1O[C@H](CO)[C@@H](O)[C@H](O)[C@H]1O | 9.91% [at 38.5 µM]
10 | COC(=O)c1c(CC=C(C)C)c(OC2OC(CO)C(O)C(O)C2O)c2ccccc2c1OC1OC(CO)C(O)C(O)C1O (stereo unspecified) | -8.92% [at 25.3 µM]
11 | CO[C@H]1c2cc(C(C)C)c(O)c(O)c2[C@@]23CCCC(C)(C)C2[C@@H]1OC3=O (stereo partly specified) | -0.436% [at 38.5 µM]
12 | COc1cc(C(C)=O)ccc1O[C@@H]1O[C@H](CO[C@@H]2OC[C@@H](O)[C@H](O)[C@H]2O)[C@@H](O)[C@H](O)[C@H]1O | -18.1% [at 25.3 µM]
13 | COC(=O)c1[nH]c(=O)c2ccccc2c1-c1ccc[nH]1 | -1.37%
14 | CN[C@H](CNC(=O)N1CCC[C@@H]([C@@H](OCCNC(=O)OC)c2cccc(Cl)c2)C1)C[C@H]1CCCOC1 | 14.9%
15 | CC(C)[C@@H](C(=O)O)N1Cc2c(cc(O)c3c2O[C@]2(C3)[C@H](C)CCC3C(C)(C)[C@H](O)[C@H](O)C[C@@]32C)C1=O (stereo partly specified) | 4.2% [at 25.3 µM]
16 | CCOC(=O)CSc1nc2c(sc3ccccc32)c(=O)n1CCCN1CCCC1 | -0.837%
17 | CC1CCC2(C(=O)O)CCC3(C)C(=CCC4C5(C)CCC(O)C(C)(C(=O)O)C5CCC43C)C2C1(C)O (stereo unspecified) | -5.11% [at 25.3 µM]
18 | Cc1ccccc1N1CCN(S(=O)(=O)C[C@]23CC[C@H](C[C@@H]2NC(=O)[C@@H](N)CCS(C)(=O)=O)C3(C)C)CC1 | 16.5%

Row | SMILES | activity change, negative = cytotoxicity
19 | C/C=C(\C)C(=O)OCC1OC(OCC2OC(OC3(CO)OC(CO)C(O)C3O)C(O)C(O)C2O)C(O)C(O)C1O (stereo unspecified) | 12.9% [at 25.3 µM]
20 | COc1ccc(/C=C/C(=O)O[C@@H]2[C@@H](OC(C)=O)[C@@H](OC(C)=O)[C@H](O[C@H]3[C@@H]4C=CO[C@@H](O[C@@H]5O[C@H](CO)[C@@H](O)[C@H](O)[C@H]5O)[C@@H]4[C@@]4(CO)O[C@@H]34)O[C@H]2C)cc1 | 3.2% [at 25.3 µM]
21 | CC1=C2C[C@@]3(C)[C@@H](CCC[C@@H]3C)C[C@@]2(O)OC1=O | 25.1%
22 | COC(=O)/C=C/c1ccc(O[C@@H]2O[C@H](CO)[C@@H](O)[C@H](O)[C@H]2O)cc1 | -3.1% [at 38.5 µM]
23 | FC(F)(F)Oc1ccc(-c2ccc3nnc(C(F)(F)F)n3c2)cc1 | -4.21%
24 | C=C(C(=O)O)C1CC(OC(=O)CC(C)CC)C2(C)CCCC(=C)C2C1 (stereo unspecified) | 1.85% [at 38.5 µM]
25 | CC(C)(O)C1CC=C(C(=O)OC[C@H]2O[C@@H](OC(=O)C3=CCC(C(C)(C)O)CC3)[C@H](O)[C@@H](O)[C@@H]2O)CC1 (stereo partly specified) | 5.51% [at 25.3 µM]
26 | N#Cc1ccc(C2CCCc3cncn32)cc1 (stereo unspecified) | -14.6% [at 25.3 µM]
27 | C[C@@H]1O[C@@H](O[C@@H]2[C@@H](O)[C@H](O[C@@H]3[C@@H](O)[C@@H](O)[C@H](O[C@H]4[C@H](OC(=O)[C@]56CCC(C)(C)C[C@H]5C5=CCC7[C@@]8(C)C[C@H](O)[C@H](O[C@@H]9O[C@H](C(=O)O)[C@@H](O)[C@H](O)[C@H]9O)[C@@](C)(CO)C8[C@H](O)C[C@@]7(C)[C@]5(C)C[C@H]6O)O[C@@H](CO)[C@@H]4O)O[C@H]3C)OC[C@H]2O)[C@H](O)[C@H](O)[C@H]1O (stereo partly specified) | 4.5% [at 6.55 µM]
28 | C=C1C2CCC3C(CCC4[C@@]3(C)CCC[C@@]4(C)C(=O)O)(C2)[C@@H]1OC(=O)/C(C)=C\C (stereo partly specified) | -4.38% [at 25.3 µM]
29 | O=C(O)c1cccc(C(=O)CCC2OC(n3cnc4c(=O)[nH]cnc43)C(O)C2O)c1 (stereo unspecified) | -16.9% [at 25.3 µM]
30 | CC1(CO)CCCC2(C)C1C(OC(=O)c1ccccc1)CC1C(=O)OCC12O (stereo unspecified) | -1.5% [at 38.5 µM]
31 | CC1C2=CC(=O)OC2(O)CC2C1C(O)CC1C(C)(CO)CCCC21C (stereo unspecified) | 4.32% [at 38.5 µM]
32 | COc1cc2c(cc1OC)N1C(=O)C[C@@]34C=CC[N@+]5([O-])CC[C@H]2[C@H](CC3)[C@@]145 | -3.66% [at 38.5 µM]
33 | CCCN1CCC[C@@H](c2cccc(S(C)(=O)=O)c2)C1 | 7%
34 | CC1CCC2(C(=O)OC3OC(CO)C(O)C(O)C3O)CCC3(C)C(=CCC4C5(C)CCC(O)C(C)(CO)C5CCC43C)C2C1(C)O (stereo unspecified) | -18.4% [at 25.3 µM]
35 | COc1ccc(Oc2c(Cl)cnn(C3c4ccccc4-c4ccccc43)c2=O)cc1 | -1.03%
36 | Cc1nnc(-c2sc(NC(=O)[C@H](C(C)C)n3c(=O)[nH]c4ccccc4c3=O)nc2C)o1 | 14.7%
